The text below walks through data of PubChem BioAssay (NCATS).

Molecules are shown by their SMILES. Where “and” joins values, the source holds several entries; their conditions need not be identical. Equal values may be shown once. Results filed as inconclusive are left out. Calls of active or inactive are those of the source. Unless noted, calls come from the whole dose curve; as a rule, active = well fitted activation curve with a large enough effect; inconclusive = small, poorly fitted or top-dose-only effect; inactive = flat fitted curve, though single readings scatter.
Note: % of control where 0% means no effect.

Tested on in one assay: not listed separately
In words: qHTS assay for small molecule activators of the p53 signaling pathway (AID 651743; active = well fitted activation curve with a large enough effect in the signal ratio, not every such curve was filed as active; the % refers to the signal ratio; note: series mostly up to about 92 µM). To be noted: HCT-116 p53RE-bla, beta-lactamase FRET ratio, 16 h; activation: stronger effect = higher value. A digest of the protocol: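 Here HCT-116 cells with an integrated p53-responsive beta-lactamase gene were incubated with compounds (16 hours, 37 C) after a 5-hour plating period; beta-lactamase activity was detected as fluorescence intensity via B/G FRET substrate.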
In general terms: qHTS replaces the single test concentration by a dilution series.
As for `NCCN`, the activation was 3.88% (inactive).
Still for that read-out and setting: to `CC(C)(C)CC(C)(C)c1ccc(OCCO)cc1` belongs 9.34% (inactive).
For the compound `C=C(C)C1CC=C(C)CC1` (stereo not given), the activation is -4.46% (inactive).

Tested on in another assay: not listed separately
Nature of the assay: qHTS assay for small molecule activators of the nuclear factor-kappa B (NF-kB) signaling pathway (AID 651749; active = well fitted activation curve with a large enough effect in the signal ratio; the % refers to the signal ratio; note: series mostly up to about 77 µM). The settings on record: NF-kB-bla ME-180 cells, beta-lactamase FRET ratio, 16 h; stronger effect = higher value. The method, boiled down: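 Beta-lactamase reporter expression, controlled by NF-kB response elements in ME-180 cells, was quantified fluorometrically via FRET disruption; cells at 2,000/well had been incubated with 23 nL test compound for 16 hr.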
As for `NCCN`, the activation was -0.458% (inactive).
For `CC(C)(C)CC(C)(C)c1ccc(OCCO)cc1`, the activation was 0.716% (inactive).
In the case of `CC(C)[C@@H]1CC[C@@H](C)C[C@H]1O`, the activation was 0.809% (inactive).
On to `C=C(C)C1CC=C(C)CC1` (stereo not given), for which the activation was -0.265% (inactive) and 0.532% (inactive).

Tested on in another assay: not listed separately
Nature of the assay: qHTS assay for environmental chemicals that activate the Aryl hydrocarbon Receptor (AhR) signaling pathway (AID 651777). Note: nearly all actives have a fitted effect of over 15% in size. The settings on record: 1A2-DRE human hepatoma cells, luciferase, 24 h; activation: stronger effect = higher value. The method, boiled down: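 Human hepatoma 1A2-DRE cells stably carrying a DRE/CYP1A2 promoter–luciferase reporter, 1,200 cells/well, exposed to compound 24 hr at 37 C. Luciferase read by One-Glo luminescence after 30 min at room temperature; increased signal marks AhR activation.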
Turning to `NCCN`, the activation is -1.15% (inactive).
The same measure, in the same setting: to `CC(C)(C)CC(C)(C)c1ccc(OCCO)cc1` belongs 2.97% (inactive); to `CC(C)[C@@H]1CC[C@@H](C)C[C@H]1O`, -0.378% (inactive).
For the compound `C=C(C)C1CC=C(C)CC1` (stereo not given), the activation is -2.32% (inactive) and -0.122% (inactive).

In another assay the target is Peroxisome proliferator-activated receptor alpha (Homo sapiens) (UniProt Q07869). Nature of the assay: qHTS assay for small molecule agonists of the peroxisome proliferator-activated receptor alpha (PPARalpha) signaling pathway (AID 651778). The settings on record: PathHunter PPARalpha complementation, chemiluminescence, 6 h; stronger effect = higher value. A digest of the protocol: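 Cells plated at 2,000/well and held overnight at 37 C, 5% CO2, then compound added by pin tool for 6 hr; after PathHunter detection reagent and 60 min at room temperature, chemiluminescence from enzyme complementation was read.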
Peroxisome proliferator-activated receptor alpha (Homo sapiens), sequence (Q07869 whole entry, looked up): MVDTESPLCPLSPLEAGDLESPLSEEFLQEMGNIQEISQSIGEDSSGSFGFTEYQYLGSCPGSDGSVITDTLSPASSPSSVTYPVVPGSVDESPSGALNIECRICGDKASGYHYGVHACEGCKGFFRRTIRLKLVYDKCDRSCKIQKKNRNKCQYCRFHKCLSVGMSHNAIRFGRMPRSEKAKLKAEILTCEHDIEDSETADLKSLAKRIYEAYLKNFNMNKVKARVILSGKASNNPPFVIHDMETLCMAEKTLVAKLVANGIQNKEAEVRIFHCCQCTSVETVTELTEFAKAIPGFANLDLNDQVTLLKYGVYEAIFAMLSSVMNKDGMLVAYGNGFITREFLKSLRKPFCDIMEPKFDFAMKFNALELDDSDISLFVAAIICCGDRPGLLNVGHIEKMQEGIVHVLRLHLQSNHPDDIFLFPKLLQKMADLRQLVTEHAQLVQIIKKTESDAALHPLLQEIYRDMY
Turning to `NCCN`, the max response was -6.55% (inactive).
On to `CC(C)(C)CC(C)(C)c1ccc(OCCO)cc1`, for which the max response was 20.4% (inactive).
For the compound `CC(C)[C@@H]1CC[C@@H](C)C[C@H]1O`, the max response was -1.09% (inactive).
Still for that read-out and setting: to `C=C(C)C1CC=C(C)CC1` (stereo not given) belongs -1.15% (inactive) and 0.153% (inactive).
